Measurements as given in PubChem BioAssay AID651699 (Sanford-Burnham Center for Chemical Genomics, 2012).
Among all 360,000 compounds or so, about 2,100 (0.58%) were called active. For the sample, actives were picked, then their nearest neighbours and some compounds at random. Unmarked numbers belong to inactive results. Rule as the data show it: active = inhibition above about 36%; inactive = the rest.

Biological target: NEDD8-conjugating enzyme Ubc12 (Homo sapiens) + NEDD8-activating enzyme E1 regulatory subunit (Homo sapiens) (UniProt P61081+Q13564)
Test: inhibitors of cullin neddylation, primary screen, biochemical, TR-FRET, uHTS, NAE and Ubc12 (AID 651699)
Conditions: at 25 µM, active compounds read high

Sequence of NEDD8-conjugating enzyme Ubc12 (Homo sapiens) + NEDD8-activating enzyme E1 regulatory subunit (Homo sapiens) (P61081 whole entry, looked up): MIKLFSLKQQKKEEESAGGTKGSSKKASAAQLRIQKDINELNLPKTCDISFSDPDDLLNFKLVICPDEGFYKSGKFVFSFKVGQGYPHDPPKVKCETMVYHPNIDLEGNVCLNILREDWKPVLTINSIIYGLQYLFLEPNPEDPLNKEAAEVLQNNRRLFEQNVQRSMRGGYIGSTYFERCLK
Sequence of NEDD8-conjugating enzyme Ubc12 (Homo sapiens) + NEDD8-activating enzyme E1 regulatory subunit (Homo sapiens) (Q13564 whole entry, looked up): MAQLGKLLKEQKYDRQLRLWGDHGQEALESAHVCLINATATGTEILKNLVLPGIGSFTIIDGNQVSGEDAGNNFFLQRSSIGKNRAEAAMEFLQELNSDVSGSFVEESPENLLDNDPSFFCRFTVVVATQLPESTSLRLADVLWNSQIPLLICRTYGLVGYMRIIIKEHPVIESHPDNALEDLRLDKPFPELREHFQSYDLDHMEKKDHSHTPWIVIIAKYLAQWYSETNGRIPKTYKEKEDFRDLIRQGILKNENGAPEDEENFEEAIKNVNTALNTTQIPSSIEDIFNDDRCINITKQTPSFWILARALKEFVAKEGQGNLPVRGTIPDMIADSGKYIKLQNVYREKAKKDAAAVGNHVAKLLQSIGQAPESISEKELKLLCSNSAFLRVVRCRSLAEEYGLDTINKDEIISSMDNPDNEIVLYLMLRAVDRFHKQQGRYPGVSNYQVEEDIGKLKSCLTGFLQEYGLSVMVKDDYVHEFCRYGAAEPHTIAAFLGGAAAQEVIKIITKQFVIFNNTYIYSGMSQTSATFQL

SMILES	inhibition
N#Cc1ccc(S(=O)(=O)NCC(=O)OCC(=O)NCCc2ccccc2)cc1	-11.3%
CC(=O)Nc1ccc(S(=O)(=O)N(CCc2ccccc2)CC(=O)N/N=C/c2ccc(C(=O)O)cc2)cc1	-5.24%
C=CCNC(=O)C1CC=CCC1C(=O)O (stereo unspecified)	4.38%
O=C1Nc2ccc([N+](=O)[O-])cc2C1=Nc1cccc(CO)c1	-19.4%
C=CCOC(=O)C1=C(C)N=C2SCCC(=O)N2C1/C=C/c1ccccc1OC (stereo unspecified)	-7.53%
CCOc1ccc(C2c3[nH]c4ccccc4c3CCN2Cc2cccn2-c2ncccn2)cc1 (stereo unspecified)	16.1%
C=CCn1c(SCc2nnc(-c3ccccc3)o2)nnc1C(O)c1ccccc1 (stereo unspecified)	5.64%
NC(=O)C1(C(N)=O)OC1c1ccc(Cl)cc1Cl (stereo unspecified)	-3.19%
Cc1nn(-c2ccccc2)c(NC(=O)c2cccs2)c(-c2ccc(Cl)cc2)c1=O	5.28%
Oc1cccc(C2c3[nH]c4ccccc4c3CCN2Cc2cnn(-c3ccccc3)c2)c1 (stereo unspecified)	25.4%
CCOc1ccc(C2c3[nH]c4ccccc4c3CCN2Cc2cn(CC)nc2C)cc1 (stereo unspecified)	22.4%
CCCCCn1c(=O)c(C(=O)OCC)c(Cl)c2ccccc21	4.01%
COCCCNc1nc2ccccc2nc1NS(=O)(=O)c1ccc(F)cc1	37.4% (active)
Nc1nnnn1CC(=O)N/N=C/c1ccc(-c2cccc(Cl)c2)o1	49.1% (active)
CC(NC(=O)CN1CCN(Cc2ccc(Cl)cc2)C1=O)c1ccc2c(c1)OCCO2 (stereo unspecified)	-6.96%
COCCn1c(Cc2cccn2C)nnc1SCC(=O)Nc1nccs1	-1.55%
O=c1cc(CN2CCCCCCC2)c2c(ccc3ccccc32)o1	47.4% (active)
COc1ccc2nc(C)cc(Nc3cccc(C(=O)O)c3)c2c1	-12.3%
CCOc1cc(C(=O)Nc2ccc(S(=O)(=O)Nc3cnc4ccccc4n3)cc2)cc(OCC)c1OCC	6.73%
COc1cccc(/C=N/NC(=O)C(=O)N2CCCC2)c1	-14.6%
Fc1ccccc1/C=N/Nc1cc(N2CCCCC2)ncn1	9.65%
NC(=O)C1CCN(C(=O)/C(=C/c2ccco2)NC(=O)c2ccccc2)CC1	2.01%
CC[C@]12c3[nH]c4ccc(Cl)cc4c3CCN1C(=O)[C@@H](CC(=O)NCCCOC)C[C@@H]2C(=O)N1CCN(C(=O)c2ccco2)CC1	3.68%

SMILES	inhibition
CCOc1ccc(NC(=O)CN(C)C(=O)Cc2sc(C)nc2-c2ccc(F)cc2)cc1OCC	-1.44%
COc1cccc(/C=C/C(=O)OCC(=O)N2CCN(c3ccccc3)CC2)c1	31.1%
CC(=O)Nc1cc(-c2ccc(N3CCN(C)CC3)cc2)cn2c(-c3cccc(C(=O)N(C)C)c3)cnc12	0.78%
Cc1ccc(O)c(/C=N/NC(=O)COc2ccc3c(C)cc(=O)oc3c2)c1	17%
O=C(Nc1ccc(Cl)cc1)C1Cc2c(-c3ccc4c(c3)OCO4)ccnc2O1 (stereo unspecified)	25.3%
CC(C)Cc1nc(Cl)c(C#N)c2c1CCC2	-5.13%
C=CCC(CC=C)(C(N)=O)c1ccccc1	-5.36%
COc1ccc(CC(N)c2csc(NC(=O)NC(c3ccccc3)c3ccccc3)n2)cc1 (stereo unspecified)	-1.83%
CCN1C(=O)/C(=C\N2CCOCC2)SC1=S	-15.3%
COc1ccc(Cl)cc1NC(=O)CN(C)C(=O)c1cn(-c2ccccc2)nc1-c1cccs1	-140%
Cc1ccc(S(=O)(=O)N(Cc2cc3ccccc3[nH]c2=O)CC2CCCO2)cc1 (stereo unspecified)	11.6%
COc1cccc(NC(=O)CN(C)C(=O)/C=C/c2cn(-c3ccccc3)nc2-c2cccs2)c1	60.2% (active)
COc1cccc(C(=O)N/N=C(\C)c2cccc(NC(=O)c3ccc(F)cc3)c2)c1OC	-8.13%
COc1ccc(/C=C(\C#N)c2c[nH]c3ccccc23)cc1	44.5% (active)
Cc1ccc(-n2ncc3c(Nc4cccc(C(=O)O)c4)ncnc32)cc1	38.5% (active)
O=C(N[C@H]1C/C=C\C(c2ccc(F)cc2)N(Cc2ccccc2)C(=O)C1)OCC1c2ccccc2-c2ccccc21 (stereo partly specified)	-23.7%
CCCC(=O)N1CCC1(C)C(=O)NS(=O)(=O)c1ccc(Cl)cc1 (stereo unspecified)	5.26%
Cc1cccc(OCC(=O)NCCNC(=O)c2cccnc2)c1	2.8%
CSCCC(NS(=O)(=O)/C=C/c1ccccc1)C(=O)N1CCC(C)CC1 (stereo unspecified)	5.25%
O=C(NC(Cc1c[nH]c2ccccc12)C(=O)N/N=C/c1ccc(Br)cc1)c1cccs1 (stereo unspecified)	-5.72%
CCN(C[C@H]1N[C@@](CC)(C(=O)OC)[C@H]2C(=O)N(Cc3ccccc3)C(=O)[C@@H]12)S(=O)(=O)c1ccc(C(F)(F)F)cc1	2.27%
C=CCN1C(=O)C(O)(CC(=O)c2ccccn2)c2ccccc21 (stereo unspecified)	1.24%
COc1ccc(C2c3[nH]c4ccccc4c3CCN2CCCn2cccn2)cc1C (stereo unspecified)	49.4% (active)

SMILES	inhibition
COc1ccc(-n2cc(CN(C)Cc3n[nH]c(=O)[nH]3)c(-c3cccc(F)c3)n2)cc1	47.7% (active)
CCOC(=O)c1cc(C(=O)Nc2ccc(S(=O)(=O)Nc3ccc(OC)cc3)cc2)nn1C	-1.03%
CCCn1c(=O)c(-c2ccccc2)c(O)c2ccccc21	44.3% (active)
COc1ccc2[nH]c(=O)c(CNc3ccc(C)c(C)c3)cc2c1	23.5%
Oc1ccc(-c2[nH]ncc2-c2nc3ccccc3s2)c(O)c1	-10.2%
CN(C)CCN=c1cc(-c2ccccc2)oc2ccc(Cl)cc12	-18.1%
CS(=O)(=O)Nc1cccc(C2=NN(C(=O)c3cccc(F)c3)C(c3cccs3)C2)c1 (stereo unspecified)	-5.27%
Cc1ccc(C(=O)NNC(=O)OC(C)(C)C)c(Cl)c1	-8.95%
CC(C)CC1(C)NC(=O)N(CC(=O)Nc2ccc3c(c2)OCCO3)C1=O (stereo unspecified)	-8.52%
O=C(NCc1cccc(Cl)c1)C1CCN(c2nnc(N3CCCC3=O)s2)CC1	9.68%
O=c1c2c(nc3cc(-c4cccc(Cl)c4)[nH]n13)CCCC2	40.3% (active)
COCCn1c(C)cc(C(=O)COC(=O)/C=C/c2cccc(OC)c2)c1C	12.7%
CCOc1ccc2[nH]c(C(=O)N/N=C/c3cccc(OC)c3OC)cc2c1	45.1% (active)
Cc1ccc(CN(Cc2cccnc2)C(=S)Nc2cccc(Cl)c2C)cc1	1.43%
CCN(/N=C/c1ccccc1)c1cc(=O)n(C)c(=O)[nH]1	14.3%
CCN(CC(=O)Nc1c(F)cccc1F)C(=O)c1ccc(-c2ccc(C(C)=O)cc2)o1	71.9% (active)
COC(=O)c1noc(C)c1-c1ccnn1C(=O)c1ccc(Cl)cc1	-11.9%
NNC(=O)c1oc2nc(-c3ccccc3)cc(-c3ccco3)c2c1N	51.2% (active)
CC(C)C[C@H]1CNC(=O)C(=O)N1C[C@@H]1CCCN1C[C@H](Cc1ccccc1)N1C[C@H](CC(C)C)N(CC2CCCCCC2)C(=O)C1=O	7.12%
CC(=O)c1c(Nc2ccccc2)sc(C(=O)c2ccccc2)c1C	5.82%
OC(COCc1ccco1)CN1CCN(c2ccccc2)CC1 (stereo unspecified)	-1.36%
COCCNC(=O)CN(Cc1ccco1)C(=O)CCC(=O)Nc1nccs1	0.84%
COC(=O)C1(O)CC(C(C)C)=NN1C(=O)c1ccc(Cl)cc1 (stereo unspecified)	10.8%

SMILES	inhibition
COc1ccc2oc(C(=O)OCC(=O)N(CC(C)C)c3c(N)n(Cc4ccccc4)c(=O)[nH]c3=O)c(C)c2c1	44.4% (active)
N/C(Cc1ccc([N+](=O)[O-])cc1)=N\OC(=O)C1CCCCC1	-35.6%
CC(=O)NCCc1ccc(S(=O)(=O)Nc2ccc(C)c(S(=O)(=O)N3CCOCC3)c2)cc1	0.16%
COc1ccc(C2CC(c3cccs3)=NN2C(=O)CSc2nnc(N)s2)cc1OC (stereo unspecified)	-4.71%
CC(C)CN(C(=O)COC(=O)c1ccc2ccccc2c1)c1c(N)n(Cc2ccccc2)c(=O)[nH]c1=O	3.53%
COc1ccc(N2C(=O)CC(Sc3n[nH]c(-c4ccc(C)cc4)n3)C2=O)cc1 (stereo unspecified)	0.38%
Oc1ccc(/C=N/N(Cc2ccccc2)c2ccccc2)cc1	13.8%
O=C(NNC(=S)NC1CC2CCC1C2)c1ccc(Cl)cc1 (stereo unspecified)	62.7% (active)
CCN(/N=C/c1ccc(N(C)C)cc1)c1nc2ccccc2[nH]1	47.9% (active)
COc1ccc2c(c1OC)C(=O)N(c1ncn[nH]1)C2	39.8% (active)
CC(=O)N1c2ccc(S(=O)(=O)N(C)CC(=O)N(C)Cc3ccccc3)cc2CC1C (stereo unspecified)	1.96%
COc1ccc2[nH]c(C(=O)N/N=C/c3cc(OC)c(OC)c(OC)c3)cc2c1	59.3% (active)
CC1CCCC(NC(=O)CN2CCN(Cc3ccc(Cl)cc3)C2=O)C1C (stereo unspecified)	5.5%
COc1ccc([N+](=O)[O-])cc1NC(=O)COC(=O)/C=C/c1ccco1	-34%
CC(=O)c1ccc(Nc2nc(C(N)c3ccccc3)cs2)cc1 (stereo unspecified)	41.1% (active)
NC(=O)C1(N2CCCCC2)CCN(C(=O)c2ccc(C#Cc3ccccc3)o2)CC1	-13.2%
O=C(NCc1cccnc1)Nc1cccc(NC(=O)NCc2cccnc2)c1F	2.41%
O=C(NNC1=NCCC1)c1cccc(S(=O)(=O)N2CCCCC2)c1	3.17%
Oc1ccccc1CNc1ncc(Br)cc1Br	-3.76%
O=C(NC1CC1)C(Cc1ccccc1)NS(=O)(=O)c1ccccc1F (stereo unspecified)	-5.68%
O=C(CN1CCN(C(=O)C2CCCO2)CC1)Nc1c(Cl)cccc1Cl (stereo unspecified)	10.6%
O=C(Nc1cc(F)ccc1F)c1ccc2c(=O)n3c(nc2c1)CCC3	8.53%
